# Assay results: the supplement of paper PMC6555819
# Experiments:
# Assay in all cases: PBM binding z-score (relative to random genomic background probes); higher = stronger binding; sequences stand for … in GC…GCGATTGACAGCGTAGAATGAAGG
# [1] = tested on: PPARg:RXRa DBDmut IVT, anti-RXR (DBD mutation: RXRa K156A/R161A, NR concentration 270 nM, RXRa partner concentration 90 nM)
# How it was run: (§1)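 Antibodies against each partner of ligand-free nuclear receptor dimers (one per run) detected binding on custom Agilent 4×180K protein-binding microarrays after 1 h incubation. The double-stranded probes had 34-nt variable regions carrying direct-repeat seeds, single-nucleotide variants, half-site ablations and random human genomic background sequences. Binding z-scores, from regression-normalized fluorescence, use the random background probes as reference.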
# [2] = tested on: PPARg:RXRa IVT, anti-PPARg (NR concentration 270 nM, RXRa partner concentration 90 nM)
# How it was run: as §1
# [3] = tested on: PPARg DBDmut:RXRa IVT, anti-PPARg (DBD mutation: PPARg1 K132A/R137A, NR concentration 270 nM, RXRa partner concentration 90 nM)
# How it was run: as §1
# [4] = tested on: PPARg DBDmut IVT, anti-PPARg (DBD mutation: PPARg1 K132A/R137A, NR concentration 270 nM)
# How it was run: as §1
# [5] = tested on: PPARg homodimer (NR concentration 180 nM)
# How it was run: as §1
# [6] = tested on: PXR:RXRa (NR concentration 270 nM, RXRa partner concentration 90 nM)
# How it was run: as §1
# [7] = tested on: PXR homodimer (NR concentration 270 nM)
# How it was run: as §1
# [8] = tested on: RARa:RXR (NR concentration 270 nM, RXRa partner concentration 90 nM)
# How it was run: as §1
# [9] = tested on: RARa homodimer (NR concentration 270 nM)
# How it was run: as §1
# [10] = tested on: RARb:RXRa (NR concentration 270 nM, RXRa partner concentration 90 nM)
# How it was run: as §1
# [11] = tested on: RARb homodimer (NR concentration 270 nM)
# How it was run: as §1
# [12] = tested on: RARg:RXRa (NR concentration 270 nM, RXRa partner concentration 90 nM)
# How it was run: as §1
# [13] = tested on: RARg homodimer (NR concentration 270 nM)
# How it was run: as §1
# [14] = tested on: RXRa DBDmut IVT, anti-RXR (DBD mutation: RXRa K156A/R161A, NR concentration 90 nM)
# How it was run: as §1
# [15] = tested on: RXRa homodimer (NR concentration 180 nM)
# How it was run: as §1
# [16] = tested on: THRa:RXRa (NR concentration 90 nM, RXRa partner concentration 90 nM)
# How it was run: as §1
# [17] = tested on: THRa homodimer (NR concentration 90 nM)
# How it was run: as §1
# [18] = tested on: VDR homodimer (NR concentration 270 nM)
# How it was run: as §1
Sequence,PBM binding z-score [1],PBM binding z-score [2],PBM binding z-score [3],PBM binding z-score [4],PBM binding z-score [5],PBM binding z-score [6],PBM binding z-score [7],PBM binding z-score [8],PBM binding z-score [9],PBM binding z-score [10],PBM binding z-score [11],PBM binding z-score [12],PBM binding z-score [13],PBM binding z-score [14],PBM binding z-score [15],PBM binding z-score [16],PBM binding z-score [17],PBM binding z-score [18]
TCACATAGGTAAATGCTAGGTGAAAGTCCGATCT,2.22,1.12,0.19,-0.0289,-0.198,0.34,-0.0319,0.692,-0.153,0.251,0.255,0.301,0.189,1.17,0.654,1.31,0.359,-0.199
ATGTCTAGGTAAGACTCAGTTCAGTGAAGAACGC,0.955,0.996,0.297,0.538,0.433,0.668,1.4,-0.0923,0.712,0.132,0.578,0.0385,0.257,0.0481,0.0164,0.567,0.326,1.07
CGAACTAGGGCATTGACAGGACAGTGAATAGTAA,6.82,6.53,1.42,0.993,0.464,-0.229,-0.0482,-0.297,0.262,1.14,0.812,1.07,1.13,0.467,0.388,0.559,-0.0936,0.137
TCATAAAGGTAAACAGGTGAAAGTCCGTAAGTTA,3.73,2.72,0.109,0.863,1.24,1.22,0.86,1.89,1.6,1.65,1.37,1.34,0.882,1.53,1.74,1.22,0.368,0.647
ATCGAAAGGTCGACGAGCTGAGTATACACCGTTT,0.472,1.18,0.525,1.06,0.589,2.22,-0.245,2.78,0.204,3.72,2.38,3.86,3.6,1.09,4.01,1.58,-0.705,0.176
CTAACTAGGTCAAGGACAGTGAATCTCCGCACGC,8.7,8.66,2.25,1.42,3.48,1.21,0.296,1.87,0.59,4.08,3.16,3.64,4.21,1.34,2.64,3.08,2.01,0.398
TCATATAGGTAGTACAGGTGAAAGTCGGCATCTA,2.26,1.52,1.27,1.09,1.08,0.715,0.204,1.16,1.16,0.562,0.475,0.549,0.317,1.32,1.02,0.404,0.361,0.606
CGAACTAGGTCAAGGACGGTGAATCTCCGCACGC,7.98,7.86,0.422,-0.145,0.732,1.03,-0.242,1.5,-0.265,3.76,2.96,3.53,4.38,0.975,2.64,2.88,1.24,-0.409
TTACCAAGGTGAGTTGAGGTCGTTGATCCAACTC,0.767,1.95,-0.517,-0.489,0.402,4.83,0.689,2.24,-0.309,1.54,1.84,1.33,1.18,0.713,1.56,4.72,2.28,2.18
ACTAGTAGTTGACTTAGGGCAACCGATACGACGC,-0.00679,0.335,0.301,0.391,-0.372,-0.0724,-0.195,0.555,0.281,0.593,0.773,0.36,0.487,-0.14,0.393,1.44,-0.151,-0.0873
TATACAGGGTCAAAGGCCAGAGTGCGAATGTCGA,2.54,4.9,2.49,2.56,5.37,4.79,1.14,6.61,1.49,4.59,3.58,5.91,5,3.25,7.4,3.57,0.842,3.38
CAAACTAGGTCACCGGAAGGTAAAAGTCCGCATG,8.41,8.97,5.23,6.11,4.02,2.47,0.103,3.44,0.872,4.32,3.46,5.33,5.29,1.61,3.87,3.69,1.84,1.01
TCATATAGGTGAACAGGTGAAAGTCCGTAAGTTA,6.52,6.31,1.63,1.36,1.1,1,0.638,1.46,0.907,1.64,1.38,1.52,1.13,1.68,1.75,1.13,0.464,0.153
TCATATAGGTATAGGTGAAAGTCGAACGATATGA,2.01,1.55,0.818,1.13,0.0595,0.316,0.0974,0.665,0.0245,0.587,0.405,0.646,0.511,0.538,1.13,0.242,-0.544,-0.127
TTTACAGGGTCAAAGGCCAGAGTACGAATGTCGA,3.26,5.18,1.93,1.36,1.8,4.41,0.247,6,1.16,4.52,3.46,5.91,5.11,3.13,6.94,3.63,0.893,2.97
TAGCGTAGGTCAGATCGGGCCAGTATACGCTATA,-0.503,0.617,-0.164,-0.912,-0.143,1.48,-0.976,1.23,-1.14,3.07,1.87,2.85,3.72,-0.899,1.83,3.93,-1.02,-0.553
